Pol eta inh: blocks human DNA polymerase eta activity; 1.2% of 390,000 active; recombinant Pol eta, fluorescent DNA replication assay; Potency, µM (top dose mostly 114 µM), for inactives: at the highest dose activity change, negative = inhibition, usual class: inhibitors; AID 588591; Q9Y253; further: potency means the concentration at half of the fitted maximal effect; on the % scale 0 is the no-effect control and ±100 the full control effect
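Fluorescent replication assay: 50 nM final substrate added after a 15 min room-temperature compound preincubation with 10 nM enzyme. Signal taken at 0 min and again at 10 min.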
Pol iota inh: DNA polymerase iota (human) inhibition; Q9UNA4; Pol iota fluorescent replication assay, 10 min; Potency, µM (series often up to 115 µM), inactives show at the top dose activity, negative = inhibition, usual class: inhibitors; 1% of 390,000 active; AID 588590; further: potency means the concentration at half of the fitted maximal effect
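Fluorescent replication assay read twice, at 0 min and 10 min after adding 50 nM (final) substrate. Enzyme (10 nM) and compounds were first incubated 15 min at room temperature; enzyme-free buffer wells were negative controls.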
Pol kappa inh: blocks human DNA polymerase kappa activity; purified Pol kappa, fluorescent DNA synthesis assay, 10 min; Potency, µM (titrated, usually from 107 µM), for the others: top-dose activity, negative = inhibition, hits mostly inhibitors; 0.53% of 400,000 active; AID 588579; further: potency means the concentration at half of the fitted maximal effect; on the % scale 0 is the no-effect control and ±100 the full control effect
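Enzyme at 10 nM met test compounds for 15 min at room temperature. Substrate addition (50 nM final) began the reaction, which was monitored by fluorescence at 0 and 10 min.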
PI5P4Ka inh: inhibitors of human PI5P4K alpha | max response, % | P48426 | 1.2% of 330,000 active | PI5P4Kalpha enzyme, ADP-Glo luminescence, 60 min; stronger effect = lower value; active means max response of -50% or lower; inconclusive means between -30% and -50%; inactive means -30% or higher; further: value at the top dose of about 77 µM; on the % scale 0 is the no-effect control and ±100 the full control effect
Target sequence (P48426 whole entry, looked up): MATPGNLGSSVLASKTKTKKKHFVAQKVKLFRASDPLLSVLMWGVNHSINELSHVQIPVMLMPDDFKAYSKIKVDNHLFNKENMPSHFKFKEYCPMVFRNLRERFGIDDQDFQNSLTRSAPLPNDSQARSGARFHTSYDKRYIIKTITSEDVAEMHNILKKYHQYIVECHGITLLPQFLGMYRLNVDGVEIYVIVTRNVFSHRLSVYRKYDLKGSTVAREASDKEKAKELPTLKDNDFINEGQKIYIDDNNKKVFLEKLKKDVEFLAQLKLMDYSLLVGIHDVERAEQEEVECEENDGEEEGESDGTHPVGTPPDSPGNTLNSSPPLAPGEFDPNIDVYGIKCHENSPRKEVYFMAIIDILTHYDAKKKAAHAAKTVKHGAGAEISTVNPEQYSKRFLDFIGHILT
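Human PI5P4Kalpha with substrate in 0.038 M HEPES pH 7.4, 0.28 mM EGTA, 0.1% CHAPS, 5% DMSO; reaction started with 5 microM ATP (final), 60 min at room temperature. ADP formed read by ADP-Glo luminescence.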
WRN helicase inh: WRN helicase (human) inhibition; Potency, µM (top dose mostly 114 µM), inactives show at the top dose activity change, negative = inhibition, usual class: inhibitors; WRN helicase unwinding, fluorescent forked duplex, kinetic; AID 651768; Q14191; 0.46% of 360,000 active; further: potency means the concentration at half of the fitted maximal effect; on the % scale 0 is the no-effect control and ±100 the full control effect; nearly all actives have a fitted effect of over 55% in size
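Fluorescence dequenching readout, ex 525 nm/em 598 nm, kinetic mode: forked duplex DNA (100 nM final) with adjacent fluorophore and quencher unwound by WRN (20 nM final) with 2 mM ATP. Compound preincubation 15 min, room temperature.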
POLB inh: DNA polymerase beta (human) inhibition | P06746 | Pol beta primer extension/strand displacement, fluorescence kinetic | Potency, µM (top dose mostly 114 µM), without a hit: at the top dose activity change, negative = inhibition, most hits filed as inhibitors | 1.3% of 340,000 active | AID 485314; further: potency means the concentration at half of the fitted maximal effect; on the % scale 0 is the no-effect control and ±100 the full control effect
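Preincubation: enzyme (10 nM) with compound, 15 min, RT. Reaction: substrate added to 50 nM final. Reads: 0 and 10 min. Analysis: normalized, Hill fit.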
An asterisk follows results filed as active; ? = inconclusive; . = no result given; [ ] = dose if it differs, or a comment. Shown are actives, neighbours in structure and some others; about 2.8% of the full set was active somewhere. Unless noted, the call rests on the fitted dose curve; in most records, active means well fitted curve in the direction sought with a large enough effect; inconclusive means small, poorly fitted or top-dose-only effect, or another doubt; inactive means no such curve, though single readings can be large; an effect the other way counts as inactive or inconclusive.

SMILES | Pol eta inh | Pol iota inh | Pol kappa inh | PI5P4Ka inh | WRN helicase inh | POLB inh
CO[C@@]1(NC(=O)Cc2cccs2)C(=O)N2C(C(=O)O)=C(COC(N)=O)CS[C@@H]21 | ? | ? | ? | -2 | -15% | 13µM*
c1coc(-c2nc(-c3ccco3)c(-c3ccco3)nc2-c2ccco2)c1 | 4µM* | ? | 8.9µM* | . | 20µM* | 2.5µM*
CC(C)n1c(=O)c2c(O)cc(=O)oc2c2ccccc21 | -29% | ? | ? | . | -4%[11.6 µM] | 18µM*
O=C(O)/C=C\c1cccc(-n2nnnc2SCc2ccccc2F)c1 | 0% | 12% | 7% | -83* | -10%[57.1 µM] | 106%
COc1ccccc1N=c1oc2cc(O)ccc2cc1C(N)=O | -15% | 19% | -18% | -71* | ? | 1%
O=C(NCC(=O)N1CCN(c2ccccc2O)CC1)c1ccco1 | -19% | 79µM* | -31% | -2 | -19% | -23%
COc1ccc(CCN2CC(C(=O)NCCc3ccccc3)CC2=O)cc1OC (centres undefined) | -16% | 27% | 4% | 3 | -7% | ?
Oc1ccc2ccccc2c1/C=N/c1nc2c(s1)CCCC2 | 5% | ? | 1% | -12 | -19% | 1%
O=C(CCCOc1ccc(Cl)cc1Cl)N1CCc2ccccc2C1 | -16% | -17% | -6% | . | -20% | -1%
O=C1CCCC2=C1C(c1ccc(Br)cc1)c1c([nH]c(=S)[nH]c1=O)N2 (centres undefined) | -10% | ? | -31% | -75* | -3% | -21%
CC(C)c1ccc(C2CC(=O)N3CN(Cc4ccco4)CSC3=C2C#N)cc1 (centres undefined) | -11% | ? | -14% | -21 | -7% | -5%
Cc1ccc2cccc(OCC(=O)Nc3ccc4c(c3)OCO4)c2n1 | -4% | 163% | -4% | -6 | 0% | 11%
O=C(O)c1cc2cccc(S(=O)(=O)N3CCOCC3)c2cc1O | -7% | 15% | -3% | -73* | 4% | 0%
NC(=O)CC1Nc2cccc3cccc(c23)NC1=O (centres undefined) | ? | ? | -24% | ? | -28% | 6.3µM*
CC1CCN(C(=O)Nc2ccc3nc(-c4ccco4)c(-c4ccco4)nc3c2)CC1 | . | 14µM* | 8.9µM* | . | . | .
Cc1nc2c(C(=O)NCCc3ccccc3)c[nH]n2c(=O)c1Cc1ccc(F)cc1Cl | -30% | ? | -22% | . | . | 79µM*
CC(=O)Nc1cccc(NC(=O)CCn2cnc3cc(C)c(C)cc32)c1 | ? | ? | -32% | 1 | -9% | 25µM*
Cc1c(C(=O)OCC(=O)NCc2ccco2)cccc1[N+](=O)[O-] | 25µM* | 56µM* | -30% | ? | -34% | .
COc1cc2sc3ccc(C#Cc4ccc(N)cc4)cc3c(=O)c2cc1OC | -12% | 1% | 10% | 3 | -6% | .
COC(=O)CSc1nc2sc3c(c2c(=O)n1-c1ccccc1C)CC(C)(C)OC3 | -9% | 6% | 7% | . | . | 10%
Cc1ccc(NC(=O)Cn2nnc(C(=O)NCCc3ccccc3)c2N)cc1C | -24% | 89µM* | ? | . | . | ?
COc1ccc(N2CCc3c(C)nc4c(OC)cc(OC)cc4c32)c(OC)c1 | -7% | 15% | -5% | . | 0% | 14%
COc1ccc(/C=N/NC(=O)c2ccc3nc[nH]c3c2)cc1OC | -15% | 13µM* | ? | 7 | -9% | 16µM*
CCc1ccc(N=C2NC(=O)/C(=C/c3cc(OC)c(O)c(OC)c3)S2)cc1 | -25% | 1% | -11% | -54* | -29% | ?
Cn1c(=O)cc(SCC(=O)NCCc2ccc(Cl)cc2)c2cc(Cl)ccc21 | 2% | -11% | -1% | . | . | 26%
CCN(CC)c1ccc(NC(=O)C2CCN(S(=O)(=O)c3c(C)noc3/C=C/c3ccccc3F)CC2)c(C)c1 | -18% | 34% | -13%[60.1 µM] | . | . | 0%
